Measured values taken from the supplement of paper PMC10849652.
Targets with a hit are over-represented here; the source holds about 8,800 in all. About 0.5% of all pairs of compound and target were hits. A number with no mark means an inactive call.

What was measured:
Test in all cases: log2 fold change, soluble protein after heating vs DMSO (PISA); higher = thermal stabilisation; K562 lysate, 10 uM; active = over 0.2 and 3.5 SD of the protein, either way, in both replicates (recomputed)
lapatinib = compound: CS(=O)(=O)CCNCc1ccc(-c2ccc3ncnc(Nc4ccc(OCc5cccc(F)c5)c(Cl)c4)c3c2)o1 [lapatinib]
Method in brief: (§1)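 Pellets of K562 cells were dounce-homogenised in PBS pH 7.4 with 1 mM MgCl2, and the crude extract was held at 1 mg/mL protein for a 30 min treatment with 10 μM compound. Aliquots were heated for 3 min over 48°C-58°C and pooled before NP-40 was added to 0.5% at 4°C. The supernatant from 21,000xg for 90 min was quantified by TMTpro 16plex LC-MS/MS with channel sums equalised. Values are reported from duplicates as log-two fold change in thermal stability relative to solvent controls.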

crizotinib = compound: C[C@@H](Oc1cc(-c2cnn(C3CCNCC3)c2)cnc1N)c1c(Cl)ccc(F)c1Cl [crizotinib]
Method in brief: as §1

[1] = compound: C[C@H](C1=CC=C(C=C1)C(=O)NC2=C3C=CNC3=NC=C2)N
Method in brief: as §1

gandotinib = compound: Cc1cc(Nc2cc(CN3CCOCC3)c3nc(C)c(Cc4ccc(Cl)cc4F)n3n2)n[nH]1 [gandotinib]
Method in brief: as §1

doramapimod = compound: Cc1ccc(-n2nc(C(C)(C)C)cc2NC(=O)Nc2ccc(OCCN3CCOCC3)c3ccccc23)cc1 [doramapimod]
Method in brief: as §1

[2] = compound: Cc1cccc(CC(=O)N2CCc3c2ccc(-c2cn(C)c4ncnc(N)c24)c3F)n1
Method in brief: as §1

nilotinib = compound: Cc1cn(-c2cc(NC(=O)c3ccc(C)c(Nc4nccc(-c5cccnc5)n4)c3)cc(C(F)(F)F)c2)cn1 [nilotinib]
Method in brief: as §1

[3] = compound: Cc1nc(Nc2n[nH]c3c2CN(C(=O)N[C@H](CN(C)C)c2ccccc2)C3(C)C)c2sccc2n1
Method in brief: as §1

[4] = compound: Cc1ncc(-c2ccnc(Nc3ccc(S(C)(=O)=O)cc3)n2)n1C(C)C
Method in brief: as §1

quisinostat = compound: Cn1cc(CNCC2CCN(c3ncc(C(=O)NO)cn3)CC2)c2ccccc21 [quisinostat]
Method in brief: as §1

tipifarnib = compound: Cn1cncc1[C@@](N)(c1ccc(Cl)cc1)c1ccc2c(c1)c(-c1cccc(Cl)c1)cc(=O)n2C [tipifarnib]
Method in brief: as §1

[5] = compound: NC(=O)Nc1cc(-c2cccc(F)c2)sc1C(=O)N[C@H]1CCCNC1
Method in brief: as §1

[6] = compound: NC(=O)c1cnc(N[C@@H]2CCCC[C@@H]2N)nc1Nc1cccc(-n2nccn2)c1
Method in brief: as §1

duvelisib = compound: C[C@H](Nc1ncnc2nc[nH]c12)c1cc2cccc(Cl)c2c(=O)n1-c1ccccc1 [duvelisib]
Method in brief: as §1

tozasertib = compound: Cc1cc(Nc2cc(N3CCN(C)CC3)nc(Sc3ccc(NC(=O)C4CC4)cc3)n2)n[nH]1 [tozasertib]
Method in brief: as §1

dasatinib = compound: Cc1nc(Nc2ncc(C(=O)Nc3c(C)cccc3Cl)s2)cc(N2CCN(CCO)CC2)n1 [dasatinib]
Method in brief: as §1

[7] = compound: Cn1cc(-c2ccc3c(c2)CCN3C(=O)Cc2cccc(C(F)(F)F)c2)c2c(N)ncnc21
Method in brief: as §1

[8] = compound: NC1(c2ccc(-c3nc4ccn5c(=O)[nH]nc5c4cc3-c3ccccc3)cc2)CCC1
Method in brief: as §1

pictilisib = compound: CS(=O)(=O)N1CCN(Cc2cc3nc(-c4cccc5[nH]ncc45)nc(N4CCOCC4)c3s2)CC1 [pictilisib]
Method in brief: as §1

bafetinib = compound: Cc1ccc(NC(=O)c2ccc(CN3CC[C@H](N(C)C)C3)c(C(F)(F)F)c2)cc1Nc1nccc(-c2cncnc2)n1 [bafetinib]
Method in brief: as §1

Chain of UniProt O15027 (O15027 whole entry, looked up): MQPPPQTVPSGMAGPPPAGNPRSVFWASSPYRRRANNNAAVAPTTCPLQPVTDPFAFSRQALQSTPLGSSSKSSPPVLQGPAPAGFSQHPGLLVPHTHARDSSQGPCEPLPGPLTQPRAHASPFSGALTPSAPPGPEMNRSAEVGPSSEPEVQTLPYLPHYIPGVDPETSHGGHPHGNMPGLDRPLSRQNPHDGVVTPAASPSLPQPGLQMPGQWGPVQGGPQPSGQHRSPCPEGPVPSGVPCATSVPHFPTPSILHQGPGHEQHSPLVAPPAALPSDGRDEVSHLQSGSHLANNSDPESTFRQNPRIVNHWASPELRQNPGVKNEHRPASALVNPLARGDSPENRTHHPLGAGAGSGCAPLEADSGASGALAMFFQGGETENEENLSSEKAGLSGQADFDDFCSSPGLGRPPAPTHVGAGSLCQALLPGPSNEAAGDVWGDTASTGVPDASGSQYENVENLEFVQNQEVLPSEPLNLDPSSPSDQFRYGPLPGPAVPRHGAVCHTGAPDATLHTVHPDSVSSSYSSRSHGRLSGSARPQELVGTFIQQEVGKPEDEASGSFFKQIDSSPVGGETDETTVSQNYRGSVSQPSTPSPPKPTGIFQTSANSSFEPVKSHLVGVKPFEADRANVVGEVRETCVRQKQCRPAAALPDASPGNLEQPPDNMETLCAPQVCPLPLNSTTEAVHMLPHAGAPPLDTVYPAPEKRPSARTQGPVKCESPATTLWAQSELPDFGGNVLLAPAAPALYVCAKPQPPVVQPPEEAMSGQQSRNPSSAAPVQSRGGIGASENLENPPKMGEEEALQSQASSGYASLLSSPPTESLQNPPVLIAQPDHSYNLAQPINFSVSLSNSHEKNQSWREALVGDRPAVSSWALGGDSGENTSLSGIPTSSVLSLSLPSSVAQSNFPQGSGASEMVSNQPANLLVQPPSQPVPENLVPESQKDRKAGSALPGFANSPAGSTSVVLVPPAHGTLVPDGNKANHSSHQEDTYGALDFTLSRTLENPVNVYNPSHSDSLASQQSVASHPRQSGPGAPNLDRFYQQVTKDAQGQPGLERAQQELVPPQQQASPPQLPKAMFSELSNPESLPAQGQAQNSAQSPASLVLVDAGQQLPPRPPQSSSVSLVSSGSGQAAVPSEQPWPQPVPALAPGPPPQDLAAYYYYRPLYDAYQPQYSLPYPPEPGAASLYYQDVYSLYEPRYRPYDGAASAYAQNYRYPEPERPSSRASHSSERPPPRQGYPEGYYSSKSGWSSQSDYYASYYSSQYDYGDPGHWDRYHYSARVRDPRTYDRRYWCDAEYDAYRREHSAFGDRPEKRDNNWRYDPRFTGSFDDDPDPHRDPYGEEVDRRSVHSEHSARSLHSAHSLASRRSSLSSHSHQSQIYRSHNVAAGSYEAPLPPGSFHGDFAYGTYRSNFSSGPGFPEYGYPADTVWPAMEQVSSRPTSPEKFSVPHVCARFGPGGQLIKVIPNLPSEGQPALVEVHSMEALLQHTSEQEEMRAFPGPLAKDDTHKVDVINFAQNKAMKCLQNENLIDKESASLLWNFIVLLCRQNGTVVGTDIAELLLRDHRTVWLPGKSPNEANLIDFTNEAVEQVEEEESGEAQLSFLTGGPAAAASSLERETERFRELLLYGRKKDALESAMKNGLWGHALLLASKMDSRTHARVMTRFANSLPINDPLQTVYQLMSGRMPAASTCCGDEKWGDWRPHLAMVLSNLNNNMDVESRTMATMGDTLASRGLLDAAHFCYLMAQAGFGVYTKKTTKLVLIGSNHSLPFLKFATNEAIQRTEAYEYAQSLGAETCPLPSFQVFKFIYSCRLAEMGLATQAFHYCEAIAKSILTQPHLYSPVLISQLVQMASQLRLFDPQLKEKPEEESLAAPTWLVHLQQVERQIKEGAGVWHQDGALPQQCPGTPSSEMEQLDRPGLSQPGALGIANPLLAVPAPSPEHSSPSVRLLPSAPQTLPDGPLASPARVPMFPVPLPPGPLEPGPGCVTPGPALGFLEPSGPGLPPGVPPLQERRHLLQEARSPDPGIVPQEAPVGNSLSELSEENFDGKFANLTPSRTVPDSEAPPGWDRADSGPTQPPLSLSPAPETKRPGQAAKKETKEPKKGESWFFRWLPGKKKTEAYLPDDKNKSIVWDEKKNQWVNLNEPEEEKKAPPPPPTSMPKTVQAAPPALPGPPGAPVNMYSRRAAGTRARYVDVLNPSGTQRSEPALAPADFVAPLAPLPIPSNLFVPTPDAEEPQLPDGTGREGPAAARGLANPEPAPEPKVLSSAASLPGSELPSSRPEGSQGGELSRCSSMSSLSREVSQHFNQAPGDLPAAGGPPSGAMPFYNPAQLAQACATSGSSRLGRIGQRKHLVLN
Chain of UniProt Q92698 (Q92698 whole entry, looked up): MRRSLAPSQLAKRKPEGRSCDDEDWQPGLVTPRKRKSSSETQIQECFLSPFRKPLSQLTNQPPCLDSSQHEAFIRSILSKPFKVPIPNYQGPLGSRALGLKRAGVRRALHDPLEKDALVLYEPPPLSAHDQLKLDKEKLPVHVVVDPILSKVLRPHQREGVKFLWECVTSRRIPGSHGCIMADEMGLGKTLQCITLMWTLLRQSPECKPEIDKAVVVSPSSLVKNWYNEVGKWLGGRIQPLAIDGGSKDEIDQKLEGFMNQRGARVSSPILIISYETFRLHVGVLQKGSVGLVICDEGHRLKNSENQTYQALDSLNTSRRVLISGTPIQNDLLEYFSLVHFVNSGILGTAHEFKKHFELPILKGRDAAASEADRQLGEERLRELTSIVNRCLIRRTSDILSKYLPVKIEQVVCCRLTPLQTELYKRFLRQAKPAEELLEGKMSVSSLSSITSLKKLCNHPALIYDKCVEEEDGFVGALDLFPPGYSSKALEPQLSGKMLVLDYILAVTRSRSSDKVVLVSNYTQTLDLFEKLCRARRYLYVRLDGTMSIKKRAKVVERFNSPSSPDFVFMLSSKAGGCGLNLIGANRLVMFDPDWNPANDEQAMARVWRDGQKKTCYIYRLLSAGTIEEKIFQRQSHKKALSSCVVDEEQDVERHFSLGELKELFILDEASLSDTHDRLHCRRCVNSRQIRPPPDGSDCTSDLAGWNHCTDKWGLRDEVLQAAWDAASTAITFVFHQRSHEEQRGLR
Chain of UniProt Q9NVW2 (Q9NVW2 whole entry, looked up): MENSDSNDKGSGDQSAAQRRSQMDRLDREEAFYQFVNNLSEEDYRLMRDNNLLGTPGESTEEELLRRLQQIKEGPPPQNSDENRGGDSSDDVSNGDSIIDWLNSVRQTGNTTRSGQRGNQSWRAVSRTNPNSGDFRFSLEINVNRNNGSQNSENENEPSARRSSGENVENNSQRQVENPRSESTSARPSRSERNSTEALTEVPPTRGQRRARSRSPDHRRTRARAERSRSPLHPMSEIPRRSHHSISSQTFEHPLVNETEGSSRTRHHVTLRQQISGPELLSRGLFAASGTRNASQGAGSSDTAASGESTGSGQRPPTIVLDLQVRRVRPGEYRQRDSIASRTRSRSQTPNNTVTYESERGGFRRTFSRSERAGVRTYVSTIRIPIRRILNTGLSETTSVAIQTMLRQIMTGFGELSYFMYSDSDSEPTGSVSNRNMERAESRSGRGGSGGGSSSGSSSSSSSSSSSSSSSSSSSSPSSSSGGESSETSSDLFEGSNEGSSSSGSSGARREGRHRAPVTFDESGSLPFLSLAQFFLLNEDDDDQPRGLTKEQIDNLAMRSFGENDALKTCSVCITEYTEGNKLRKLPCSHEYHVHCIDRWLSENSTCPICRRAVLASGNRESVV
Chain of UniProt Q96E14 (Q96E14 whole entry, looked up): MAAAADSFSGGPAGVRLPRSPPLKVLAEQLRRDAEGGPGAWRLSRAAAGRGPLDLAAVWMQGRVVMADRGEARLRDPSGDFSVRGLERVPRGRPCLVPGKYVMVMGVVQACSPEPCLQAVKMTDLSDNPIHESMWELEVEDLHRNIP
Chain of UniProt O75582 (O75582 whole entry, looked up): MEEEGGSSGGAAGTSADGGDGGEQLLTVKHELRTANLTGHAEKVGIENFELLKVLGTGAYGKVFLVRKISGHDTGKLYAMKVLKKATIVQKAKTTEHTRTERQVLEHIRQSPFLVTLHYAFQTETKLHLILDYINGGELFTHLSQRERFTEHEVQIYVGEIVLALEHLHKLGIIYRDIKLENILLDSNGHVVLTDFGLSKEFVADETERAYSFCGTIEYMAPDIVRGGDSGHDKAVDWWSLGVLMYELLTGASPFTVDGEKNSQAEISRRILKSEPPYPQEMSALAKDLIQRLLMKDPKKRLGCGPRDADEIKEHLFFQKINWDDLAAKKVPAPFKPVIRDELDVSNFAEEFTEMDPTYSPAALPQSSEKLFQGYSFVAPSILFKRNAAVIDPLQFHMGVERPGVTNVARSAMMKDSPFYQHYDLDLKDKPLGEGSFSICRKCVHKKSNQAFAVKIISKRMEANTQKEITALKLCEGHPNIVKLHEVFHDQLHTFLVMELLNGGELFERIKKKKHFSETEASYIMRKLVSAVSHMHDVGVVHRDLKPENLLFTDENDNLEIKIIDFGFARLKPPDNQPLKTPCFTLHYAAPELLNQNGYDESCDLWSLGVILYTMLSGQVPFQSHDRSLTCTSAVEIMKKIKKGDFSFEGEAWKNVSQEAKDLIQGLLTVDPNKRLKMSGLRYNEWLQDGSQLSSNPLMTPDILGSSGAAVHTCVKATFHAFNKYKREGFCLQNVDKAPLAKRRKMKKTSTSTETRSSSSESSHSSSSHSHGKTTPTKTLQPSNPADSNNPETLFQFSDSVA
Chain of UniProt Q7L0Q8 (Q7L0Q8 whole entry, looked up): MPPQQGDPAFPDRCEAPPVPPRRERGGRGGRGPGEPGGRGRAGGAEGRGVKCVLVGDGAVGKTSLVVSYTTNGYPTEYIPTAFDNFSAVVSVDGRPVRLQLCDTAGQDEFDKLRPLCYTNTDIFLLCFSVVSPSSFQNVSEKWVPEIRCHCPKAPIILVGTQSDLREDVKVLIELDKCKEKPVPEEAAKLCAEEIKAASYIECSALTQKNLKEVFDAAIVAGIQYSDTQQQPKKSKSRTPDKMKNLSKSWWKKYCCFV

Target	log2 fold change (lapatinib)	log2 fold change (crizotinib)	log2 fold change [1]	log2 fold change (gandotinib)	log2 fold change (doramapimod)	log2 fold change [2]	log2 fold change (nilotinib)	log2 fold change [3]	log2 fold change [4]	log2 fold change (quisinostat)	log2 fold change (tipifarnib)	log2 fold change [5]	log2 fold change [6]	log2 fold change (duvelisib)	log2 fold change (tozasertib)	log2 fold change (dasatinib)	log2 fold change [7]	log2 fold change [8]	log2 fold change (pictilisib)	log2 fold change (bafetinib)
RBM45 (UniProt Q8IUH3)	-0.12	-0.094	0.184	-0.1	0.014	0.077	0.051	-0.077	0.143	-0.145	-0.012	-0.025	0.061							
RFNG (UniProt Q9Y644)							0.184	0.054	-0.078		-0.048									
RMI2 (UniProt Q96E14)		0.005			-0.012					-0.051		0.021		0.013	-0.068	-0.049	-0.044	0.082		
RHOU (UniProt Q7L0Q8)	-0.05	-0.002	-0.323 (active)	-0.031	0.038	0.056	-0.032	-0.028	0.114	-0.053	0.12	0.035	-0.045	0.024	0.113	-0.004	0.145	0.033		
SCNM1 (UniProt Q9BWG6)	0.006	0.057	0.022	0.015	-0.017	-0.157	-0.078	-0.045	-0.091	-0.061	0.045	0.06	-0.104	0.057	-0.039	0.122	0.015	-0.106		
RNF24 isoform 2 (UniProt Q9Y225)		-0.074	-0.173	0.117	-0.093	0.028	0.105	-0.028	0.123	-0.139	0.034	-0.075						0.051	-0.089	-0.477
RLIM (UniProt Q9NVW2)		-0.323			-0.044					-0.748 (active)		0.233							-0.053	-0.193
SEC16A isoform 3 (UniProt O15027)														0.024		-0.026	-0.039			
SERAC1 (UniProt Q96JX3)			-0.074	0.052		0.127	0.085	-0.133	-0.029		0.033			0.145	-0.089	-0.152	0.052	-0.023	-0.018	-0.276
S100A6 (UniProt P06703)	0.069	0.119	0.088	0.207	-0.017	-0.119				0.001		-0.078	-0.063	0	-0.038	0.774 (active)	-0.063	0.026		
ROBO2 isoform 3 (UniProt Q9HCK4)	0.02	-0.039			0.019					0.052		0.009	0.043					0.005		
RPS6KA5 (UniProt O75582)	-0.024	0.028	0.13	-0.23	-0.043	-0.032	-0.037	0.004	-0.079	0.062	0.042	0.073	-0.086	-0.011	0.106	-0.006	0.065	-0.127		
RUFY2 isoform 1 (UniProt Q8WXA3)		-0.015	0.116	0.072	-0.136	-0.099	-0.006	0.02	0.119	0.047	0.177	0.007			0.131				-0.533 (active)	0.177
RBBP7 (UniProt C9J7L0)							-0.133	0.046	0.222		0.039									
RNF2 (UniProt Q99496)		0.087	0.484 (active)	-0.299	-0.032	-0.442 (active)	0.026	-0.047	0.027	0.154	-0.124	-0.015		0.031	0.021	-0.07	-0.025	-0.05		
SEMA4G isoform 2 (UniProt Q9NTN9)		-0.084	0.036	0.019	-0.053	-0.024				0.074		0.085		-0.294	0.082	0.006	0.235	0.077		
SATB2 (UniProt Q9UPW6)	-0.009	0.009	0.042	-0.039	0.002	-0.008	-0.08	-0.02	-0.005	-0.06	0.009	0.018	0.031	0.03	-0.008	0.041	0.013	0		
RHBDD1 (UniProt Q8TEB9)	0.06		0.036	-0.118		-0.028							0.103		-0.071				-0.216	-0.133
RAD54L (UniProt Q92698)	-0.029		-1.75 (active)	0.454		0.617	-0.004	0.078	0.037		0.007		0.015	0.109		-0.212	-0.054	-0.073	0.029	-0.185
RNPC3 (UniProt Q96LT9)	-0.018	-0.043	0.036	0.016	-0.115	-0.115	-0.104	0.069	0.01	-0.071	-0.075	-0.063	-0.056	0.072		0.042	-0.061	0.06		
RECQL4 (UniProt O94761)		-0.079	-0.039	-0.472 (active)	0.029	0.146	0.051	0.102	-0.063	-0.094	0.024	0.023		0.061	-0.014	-0.007	-0.019	0.017	-0.032	-0.099
RAD17 (UniProt O75943)		-0.01	0.021	-0.194	-0.015	-0.055	-0.027	0.073	-0.023	-0.032	-0.085	0.038		-0.027	0.005	-0.064	0		-0.019	0
RDH11 (UniProt Q8TC12)	-0.035	-0.034	-0.11	0.298 (active)	0.041	0.328 (active)	0.034	-0.05	-0.045	0.038	-0.038	0.103	0.034	-0.011	0.009	-0.075	-0.021	-0.011		
RTTN (UniProt Q86VV8)	0.306		-0.053	-0.289		0.203	-0.102	0.14	-0.003		-0.069		-0.282	0.067	-0.07	-0.086	-0.161	0.216	-0.034	-0.032
